Reference: article PMC4336329 (PLoS ONE, 2015)
The campaign covered roughly 310,000 compounds. About 14,000 (4.5%) showed an effect of 50% or more. The effect is printed as a negative number. The sample holds strong results, similar compounds and a random draw of the others, so the mix is not that of the screen.

The compounds below were run against human ether-à-go-go-related gene (hERG) potassium channel (human, UniProt Q12809) (assay: primary screen, population patch clamp on CHO cells stably expressing hERG; higher = less effect of the substance).
Sequence of human ether-à-go-go-related gene (hERG) potassium channel (Q12809 whole entry, looked up): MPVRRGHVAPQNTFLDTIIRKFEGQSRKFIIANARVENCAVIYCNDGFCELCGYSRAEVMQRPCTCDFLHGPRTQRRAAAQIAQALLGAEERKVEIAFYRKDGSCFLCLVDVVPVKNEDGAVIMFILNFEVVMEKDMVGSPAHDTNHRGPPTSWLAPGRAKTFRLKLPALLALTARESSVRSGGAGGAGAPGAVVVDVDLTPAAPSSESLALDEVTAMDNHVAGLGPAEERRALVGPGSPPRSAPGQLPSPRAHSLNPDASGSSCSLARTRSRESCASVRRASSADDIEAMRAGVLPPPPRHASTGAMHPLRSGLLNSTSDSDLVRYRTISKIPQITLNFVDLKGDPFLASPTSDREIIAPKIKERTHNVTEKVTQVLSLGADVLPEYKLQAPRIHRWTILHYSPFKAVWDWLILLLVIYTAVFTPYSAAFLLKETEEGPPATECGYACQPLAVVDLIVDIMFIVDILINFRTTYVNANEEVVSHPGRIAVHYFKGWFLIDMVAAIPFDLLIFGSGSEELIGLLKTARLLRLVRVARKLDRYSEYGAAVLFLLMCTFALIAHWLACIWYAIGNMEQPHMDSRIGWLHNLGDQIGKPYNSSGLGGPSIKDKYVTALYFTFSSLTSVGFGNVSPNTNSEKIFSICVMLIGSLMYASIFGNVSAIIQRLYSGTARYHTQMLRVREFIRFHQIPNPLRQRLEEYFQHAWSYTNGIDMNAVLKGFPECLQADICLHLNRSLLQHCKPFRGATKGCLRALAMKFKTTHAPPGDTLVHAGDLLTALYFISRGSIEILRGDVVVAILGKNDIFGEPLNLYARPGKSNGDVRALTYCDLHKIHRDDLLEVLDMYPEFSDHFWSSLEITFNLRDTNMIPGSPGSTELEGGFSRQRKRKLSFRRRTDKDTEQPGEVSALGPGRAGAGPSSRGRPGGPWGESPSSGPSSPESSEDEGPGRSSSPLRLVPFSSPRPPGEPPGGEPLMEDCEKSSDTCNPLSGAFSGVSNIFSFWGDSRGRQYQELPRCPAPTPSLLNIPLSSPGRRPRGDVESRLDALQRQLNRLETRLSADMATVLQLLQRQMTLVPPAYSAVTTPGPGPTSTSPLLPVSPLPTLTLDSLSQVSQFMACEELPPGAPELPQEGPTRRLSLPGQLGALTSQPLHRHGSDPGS
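Note: peak tail current of the secondary pulse compared with the same well before compound.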

Compound | hERG current change (%, negative = inhibition) at 10uM
CCCCNC(=O)[C@H]1N2C(=O)c3c(ccc(OC)c3OC)C2SC1(C)C (some centres unmarked) | 12.8%
CCN1CCN(C(=O)c2ccc3c(Cl)c4c(nc3c2)CCCC4)CC1 | 6.65%
CCCCC(=O)NC(c1ccco1)c1c(O)ccc2ccccc12 (centres unmarked) | -2.6%
O=c1[nH]c2ccc(Cl)cc2c(-c2ccccc2)c1N1CCOCC1 | 2.46%
C/C(N)=C(/C#N)C(=O)COC(=O)c1cccc2ccccc12 | -8.17%
Cn1c(SCC(=O)N/N=C/C=C/c2ccco2)nc2ccccc21 | -42.9%
COc1ccccc1CN(C)C(=O)c1ccccc1Sc1ccccc1C#N | -25%
c1ccc(CN2CCCC3(CCCN(Cc4nc(COc5ccccc5)no4)C3)C2)cc1 (centres unmarked) | -69.3%
CCn1c(CSc2nc(C)cc(C)n2)nnc1SCC(=O)Nc1nc(-c2ccccc2)cs1 | -9.09%
CC(OC(=O)Cc1c(F)cccc1Cl)C(=O)NC1(C#N)CCCCC1 (centres unmarked) | -22.4%
COc1ccccc1NNC(=O)C(O)(c1ccccc1OC)c1ccccc1OC | 20.2%
CCOC(=O)C1(CCc2ccccc2)CCN(C(C)CSC)CC1 (centres unmarked) | -66.6%
COc1cc(O)c(C(CCN2CCCCC2)c2cc(OC)c(OC)c(OC)c2)c(OC)c1 (centres unmarked) | 4.24%
Cc1c(C)n2c(SCC(=O)NC3CCCCC3)nnc2[nH]c1=O | -8.13%
CN1CCN(CC(=O)Nc2cc(S(=O)(=O)N3CCOCC3)ccc2Cl)CC1 | 4.13%
C/C=C/c1ccc(OCC(O)CNCC(c2ccc(OC)cc2)N(C)C)c(OC)c1.O=C(O)C(=O)O (centres unmarked) | -66.5%
COc1ccc(Cl)cc1NC(=O)C1CCN(S(C)(=O)=O)CC1 | 3.72%
CCN1CCN(CC(O)COC(c2ccccc2)c2ccccc2C)CC1.O=C(O)C(=O)O (centres unmarked) | -10.6%
COC(=O)c1ccccc1OCC(=O)N1CCN(c2ccc(F)cc2)CC1 | -44.9%
O=C(OCC(=O)N1CCCCCC1)c1ccc([N+](=O)[O-])cc1Cl | 8.47%
COC(=O)C1=C(c2cccc(C#N)c2)C[C@@H]2CC[C@H]1N2C(=O)N1CCC(C)CC1 | -17.1%
O=C(COc1coc(CN2CCN(c3ccccc3)CC2)cc1=O)NC1CCCC1 | -13.6%
C(#CCN1CCOCC1)COCC#Cc1ccccc1.Cl | -2.16%
COc1ccccc1-c1nnc(C2CCN(S(=O)(=O)c3ccc([N+](=O)[O-])cc3)CC2)o1 | -74.6%
Cc1ccc(-c2nnc(SCC(=O)Nc3nc4c(s3)CCCC4)n2C)cc1 | 6.99%
CCc1ccc(-c2cc(C)no2)cc1S(=O)(=O)N1CCN(c2ccc(F)cc2)CC1 | 7.09%
